40 compounds from PubChem BioAssay (Tox21) can be followed below.

Results filed as inconclusive are left out. Activity calls are given as the source filed them. Calls come from the whole dose curve; as a rule, active = well fitted cell-killing curve with a large enough effect in the repeat runs; inconclusive = weak or mixed curves, or effect the other way; inactive = flat fitted curve, though single readings scatter.
% is set by controls: 0 for no effect and ±100 for the full control effect; potency is the fitted concentration of half-maximal effect.

The test can be described thus: qHTS assay to identify small molecule antagonists of the constitutive androstane receptor (CAR) signaling pathway - cell viability counter screen (AID 1224837). Note: nearly all actives have a fitted effect of over 45% in size. The following applies: HepG2-CYP2B6-hCAR viability, CellTiter-Fluor, 23 h, co-treated with 50 nM CITCO; series mostly up to 92.4 µM; activity change, negative = cytotoxicity: at the top concentration. The source says: National Center for Advancing Translational Sciences [NCATS]
NIH Chemical Genomics Center [NCGC]
U.S. Environmental Protection Agency [EPA]
National Institutes of Environmental Health Sciences [NIEHS]
National Toxicology Program [NTP]
U.S. Food and Drug Administration [FDA]
The constitutive androstane receptor (CAR) is a nuclear receptor which regulates multiple drug metabolizing enzymes (DMEs) and transporters. Activating CAR will generally increase the transcription and subsequent translation of CYP2B6 and CYP3A4. These two DMEs represent about 50% of the drug metabolizing potential in the body. When CAR is deactivated, the metabolizing potential in the body will decrease, subsequently increasing the toxicity in the body or lowering the therapeutic potential of a pro-drug. Recently, there have also been studies performed indicating CARs role in energy metabolism and cancer therapy. Therefore, inhibiting CARs activity could have a potential effect on diabetes and cancer. Identifying environmental toxins and compounds which modulate CAR, through the use of the Tox21 10K compound collection, will be an important step in determining the toxicity and potential therapeutic effects these factors will have on the human body. To differentiate true CAR antagonists from cytotoxic substances, the assay is multiplexed with a cell viability assay.
Tox21 Assay Protocol Summary:
A double-stable (hCAR and CYP2B6-2.2kb) transfected cell line, derived from human hepatoma (HepG2) cells, was utilized for the duration of the quantitative high-throughput screens. The HepG2-CYP2B6-hCAR cells were dispensed at 2500 cells/4 uL/well in 1536-well white solid bottom plates using a Multidrop Combi. After the assay plates were incubated at 37 C/5% CO2 for 4 hrs, 23 nL of compounds at 15 concentrations (from 5-48 columns) or positive control (from 1 to 4 columns) were transferred to the assay plates using a Pintool station. One uL of CITCO (final concentration = 50 nM) was added, using a Flying Reagent Dispenser, inside each well. After a 23 hr incubation period at 37 C/5% CO2, 1 uL of CellTiter-Fluor reagent was added into each well of the assay plates using a Flying Reagent Dispenser. The fluorescence intensity in the plates was then measured using a ViewLux plate reader.
Take `CCOc1ccc(N)c([N+](=O)[O-])c1`: the “activity change, negative = cytotoxicity” value was -16% (inactive).

On to `NC(=O)C(c1ccccc1)(c1ccccc1)[C@@H]1CCN(CCc2ccc3c(c2)CCO3)C1`, for which the “activity change, negative = cytotoxicity” value was -20.2% [at 42.5 µM] (inactive). Same read-out and setting: to `C[C@H](CCC(=O)O)[C@H]1CC[C@H]2[C@@H]3CC[C@@H]4C[C@H](O)CC[C@]4(C)[C@H]3C[C@H](O)[C@]12C` belongs -20.4% (inactive); to `CCOC(=O)C(F)(F)F`, 0.404% (inactive); to `CC(CSC(=O)c1ccccc1)C(=O)N1C[C@@H](Sc2ccccc2)C[C@H]1C(=O)O` (stereo not given in full), 0% [at 19 µM] (inactive).

Regarding `Nc1ccccc1S(=O)(=O)c1ccccc1`, the “activity change, negative = cytotoxicity” value is 5.12% (inactive).

Regarding `c1cc(CCCc2ccncc2)ccn1`, the “activity change, negative = cytotoxicity” value is 2.25% (inactive). With `CC(COCCO)OCCO` (stereo not given), the “activity change, negative = cytotoxicity” value was 0.705% (inactive). On the same count and under the same terms, to `CCCCCCCC/C=C\CCCCCCCC(=O)OCC` belongs 4.34% (inactive). Same read-out and setting: then `CN(C)CCN(Cc1ccccc1)c1ccccn1`, with -16% [at 42.5 µM] (inactive); and `O=C1C(O)=C(O)C(=O)C(O)=C1O`, with -13.3% [at 42.5 µM] (inactive). For the compound `Nc1ccc(N)c2c1C(=O)c1ccccc1C2=O`, the Potency was 15.4 µM (active). For the compound `CN1Cc2cc(C(=O)N3CCC(C4CCNCC4)CC3)ccc2NC(CC(=O)O)C1=O` (stereo not given), the “activity change, negative = cytotoxicity” value was -2.53% [at 42.5 µM] (inactive).

For `COCC(C)OC(C)=O` (stereo not given), the “activity change, negative = cytotoxicity” value is -0.152% (inactive). The same measure, in the same setting: to `CC1OC(=O)C(C)OC1=O` (stereo not given) belongs 2.38% (inactive). The same measure, in the same setting: to `CNC(=O)CN(CCN(CCN(CC(=O)[O-])CC(=O)NC)CC(=O)[O-])CC(=O)[O-].O.[Gd+3]` belongs 0.776% [at 42.5 µM] (inactive); to `CCCCC(CC)COC(=O)COc1ccc(Cl)cc1Cl` (stereo not given), 0.676% (inactive). The same measure, in the same setting: to `COc1ccnc(CS(=O)c2nc3ccc(OC(F)F)cc3[nH]2)c1OC` (stereo not given) belongs -11.1% [at 42.5 µM] (inactive). For the compound `CCC(C)O` (stereo not given), the “activity change, negative = cytotoxicity” value is -0.763% (inactive). The same measure, in the same setting: then `Nc1cccc(S(=O)(=O)c2cccc(N)c2)c1`, with 5.03% (inactive); and `CN1CCC(N(Cc2cccs2)c2ccccc2)CC1`, with -20.1% [at 42.5 µM] (inactive).

Consider `O=S(=O)(Oc1ccc(Cl)cc1)c1ccccc1`, for which the “activity change, negative = cytotoxicity” value is 4.62% (inactive). Still for that read-out and setting: then `CCN(CC)CCOC(=O)C(Cc1cccc2ccccc12)CC1CCCO1` (stereo not given), with -27.8% [at 42.5 µM] (inactive); and `COCCCN1CCC(NC(=O)c2cc(Cl)c(N)c3c2OCC3)CC1`, with -0.682% [at 42.5 µM] (inactive). Same read-out and setting: to `C[C@H]1C[C@H]2[C@@H]3CCC4=CC(=O)C=C[C@]4(C)[C@@]3(Cl)[C@@H](O)C[C@]2(C)[C@@]1(O)C(=O)CO` belongs 0.612% [at 42.5 µM] (inactive); to `C=CCOc1ccccc1OCC(O)CNC(C)C` (stereo not given), -1.8% [at 42.5 µM] (inactive); to `O=C1CCC(=O)O1`, 1.29% (inactive). On the same count and under the same terms, then `COS(=O)(=O)C(F)(F)F`, with 15% (inactive); and `CC1=CC[C@H](C(C)C)C=C1`, with -1.76% (inactive). Regarding `CN(C)CCOC(c1ccccc1)c1ccc(Br)cc1` (stereo not given), the “activity change, negative = cytotoxicity” value was -14% [at 42.5 µM] (inactive). On to `C[C@@H](c1ncncc1F)C(O)(Cn1cncn1)c1ccc(F)cc1F` (stereo not given in full), for which the “activity change, negative = cytotoxicity” value was 1.62% [at 42.5 µM] (inactive). On the same count and under the same terms, to `COc1ccc(-c2nc3ccc(C4=NNC(=O)CC4C)cc3[nH]2)cc1` (stereo not given) belongs -22.2% [at 42.5 µM] (inactive); to `O=P(O)(OCc1ccccc1)OCc1ccccc1`, 11.1% (inactive); to `C[N+]1(C)CCC(OC(=O)C(O)(c2ccccc2)C2CCCC2)C1` (stereo not given), 4.45% [at 42.5 µM] (inactive). Same read-out and setting: to `CO[C@@H]1[C@H](OC(=O)/C=C/C=C/C=C/C=C/C(=O)O)CC[C@]2(CO2)[C@H]1[C@@]1(C)O[C@@H]1CC=C(C)C` belongs -11.1% (inactive); to `C=C(C)C(=O)OCCO`, -0.979% (inactive); to `CC[N+](C)(CC)CCOC(=O)C(O)(c1ccccc1)C1CCCCC1` (stereo not given), 1.03% [at 42.5 µM] (inactive). Regarding `CC(=O)NO`, the “activity change, negative = cytotoxicity” value is 3.09% [at 42.5 µM] (inactive).

Take `O=C(O)c1ccco1`: the “activity change, negative = cytotoxicity” value is 8.01% (inactive). For the compound `CCOC(=O)COC(=O)c1cc(Oc2ccc(C(F)(F)F)cc2Cl)ccc1[N+](=O)[O-]`, the “activity change, negative = cytotoxicity” value was -3.3% (inactive).
